Here are results for twelve molecules from ChEMBL document CHEMBL3433997, “St. Jude Leishmania screening dataset” (2016).

Common to all, as to type: functional
In test [1] the target is Solute carrier family 2, facilitated glucose transporter member 1 (Homo sapiens) (UniProt P11166). The test can be described thus: ST_JUDE_LEISH: Cytotoxicity at 2uM final concentration against transgenic Leishmania Mexicana promastigotes LmGLUT1 that are glucose transport deficient and complemented with the human glucose transporter GLUT1. Activity is measured by DNA content using SYBR green in vitro.
Solute carrier family 2, facilitated glucose transporter member 1 (Homo sapiens), sequence (P11166 whole entry): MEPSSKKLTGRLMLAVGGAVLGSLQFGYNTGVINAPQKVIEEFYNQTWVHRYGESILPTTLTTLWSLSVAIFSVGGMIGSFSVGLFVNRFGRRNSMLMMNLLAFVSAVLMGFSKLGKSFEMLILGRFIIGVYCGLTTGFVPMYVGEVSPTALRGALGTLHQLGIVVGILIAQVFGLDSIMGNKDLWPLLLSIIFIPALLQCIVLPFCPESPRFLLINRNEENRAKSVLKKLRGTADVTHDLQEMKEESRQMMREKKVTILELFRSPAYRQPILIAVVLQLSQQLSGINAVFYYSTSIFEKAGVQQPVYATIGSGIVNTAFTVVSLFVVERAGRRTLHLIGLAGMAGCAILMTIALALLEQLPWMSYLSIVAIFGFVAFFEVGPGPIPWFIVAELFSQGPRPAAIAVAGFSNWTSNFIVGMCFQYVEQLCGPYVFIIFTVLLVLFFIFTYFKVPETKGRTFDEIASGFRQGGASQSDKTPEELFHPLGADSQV

The target of test [2] is Hexose transporter 1 (Plasmodium falciparum) (UniProt O97467). The test can be described thus: ST_JUDE_LEISH: Cytotoxicity at 2uM final concentration against transgenic Leishmania Mexicana promastigotes LmPfHT that are glucose transport deficient and complemented with the Plasmodium falciparum hexose transporter. Activity is measured by DNA content using SYBR green in vitro.

Test [3] addresses Glucose transporter (Leishmania mexicana) (UniProt O61059). The test can be described thus: ST_JUDE_LEISH: Cytotoxicity at 2uM final concentration against transgenic Leishmania Mexicana promastigotes LmGT2 that are glucose transport deficient and complemented with the L. Mexicana glucose transporter 2. Activity is measured by DNA content using SYBR green in vitro.

A word on the inhibition: it is the drop in the measured response relative to a control, in per cent. With `C[C@@H]([C@@H](CCCCc1ccccc1)C(=O)N[C@H](C(=O)Nc1cccnc1)C(C)(C)C)N(O)C=O`, the inhibition in test [1] was 0.14%; in test [2], -1.56%; in test [3], 2.12%.
On the same counts, the results for `CC1(C)N=C(N)N=C(N)C1c1ccc(Cl)cc1` (stereo unspecified) are 4.19%, 5.72% and 3.51%.
Turning to `Cn1nccc1C(=O)NCCNCc1cccc(-c2csc(-c3nc4ccccc4[nH]3)c2)c1`, the inhibition in test [1] is 9.15%; in test [2], 8.22%; in test [3], 7.22%.
Turning to `N#Cc1cccc(CNC(=O)c2cccc(Nc3ccnc4ccc(F)cc34)c2)c1`, the inhibition is -0.1% in test [1], 1.25% in test [2] and 0.82% in test [3].
For the molecule `Cc1nc(-c2ccc(-c3ccc(C(=O)Nc4ccc(C(C)C)c(OCCN(C)C)c4)cc3)c(C)c2)no1`, the inhibition in test [1] was found to be 4.64%; in test [2], 2.76%; in test [3], 2.51%.
Take `CC(=O)Nc1ncc(C(=O)Nc2cccc(-c3cccc(-c4nc5cccc(C)c5[nH]4)c3)c2)s1`: the values for the inhibition in test [1], in test [2] and in test [3] were 3.02%, 2.86% and 2.45%, respectively.
For `Oc1c(CN2CCC(Cc3ccccc3)CC2)cc(Cl)c2cccnc12`, the inhibition in test [1] amounted to 13.5%; in test [2], 14%; in test [3] it was 9.31%.
On the same counts, the results for `COc1cccc(C(=O)N2CCOC(CCN3CCC(c4ccccc4)CC3)(c3ccc(Cl)c(Cl)c3)C2)c1` (stereo unspecified) are 0.55%, -0.77% and -0.26%.
For `COCCCNc1sc(S(=O)(=O)c2ccccc2)nc1S(=O)(=O)c1ccc(Cl)cc1`, the inhibition in test [1] was 3.07%; in test [2], 3.36%; in test [3], 1.01%.
As to `COc1ccc(N2CCN(C(CNC(=O)C3CCCCC3)c3ccc4c(c3)OCO4)CC2)cc1` (stereo unspecified), the results for the inhibition in test [1], in test [2] and in test [3] were 3.65%, 4.28% and 4.35%, respectively.
For `Oc1ccccc1CN1CCN(C(c2ccccc2)c2ccccc2)CC1`, the inhibition is 3.02% in test [1], 6.5% in test [2] and -0.06% in test [3].
On the same counts, the results for `O=C1CCCN1CCCNCc1ccc(-c2cccc(-c3nc4cc(C(F)(F)F)ccc4[nH]3)c2)cc1` are 1.71%, -0.32% and -0.5%.
